These results are taken from PubChem BioAssay (NCATS).

The list shows a part of the results. Results filed as inconclusive are left out. The source made the active and inactive calls. Unless noted, calls follow the shape of the dose curve; as a rule, active = well fitted curve in the direction sought with a large enough effect; inconclusive = small, poorly fitted or top-dose-only effect, or another doubt; inactive = no such curve, though single readings can be large; an effect the other way counts as inactive or inconclusive.

For assay [1], the target named is DNA polymerase iota (Homo sapiens) (UniProt Q9UNA4). The assay is described as follows: qHTS for Inhibitors of Polymerase Iota: Confirmatory Assay for Cherry-picked Compounds (AID 720496). Also: potency is read from the fitted curve at half-maximal effect. As to conditions: Pol iota primer extension, TAMRA/BHQ fluorescence. In a few lines: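 Step 1: 10 nM Pol iota with compound, 15 min, room temperature. Step 2: 50 nM final quenched DNA substrate added. Step 3: fluorescence (ex 525, em 598 nm) read at 0 and after 10 min.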
Background: qHTS replaces the single test concentration by a dilution series.

In assay [2] the target is Flap endonuclease 1 (Homo sapiens) (UniProt P39748). The experiment in a line: qHTS Assay for the Inhibitors of FEN1: Confirmatory Assay for Cherry-picked Compounds (AID 720498). Also: potency is read from the fitted curve at half-maximal effect; nearly all actives have a fitted effect of over 60% in size. As to conditions: FEN1 flap cleavage, TAMRA/BHQ2 fluorogenic DNA substrate. The method in brief: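 FEN1 at 10 nM was preincubated with compound for 15 min at room temperature, then 50 nM (final) double-flap DNA substrate was added. TAMRA fluorescence released from the BHQ-2-quenched flap was read at 0 and 15 min (ex 525/em 598 nm).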

Assay [3] addresses Bifunctional 3'-5' exonuclease/ATP-dependent helicase WRN (Homo sapiens) (UniProt Q14191). The assay is described as follows: qHTS for Inhibitors of WRN Helicase: Confirmatory Assay for Cherry-picked Compounds. (AID 720497). Also: nearly all actives have a fitted effect of over 65% in size. Also: potency is read from the fitted curve at half-maximal effect. The conditions noted are these: WRN helicase DNA unwinding, fluorescence kinetic; series mostly up to 57.1 µM. The method in brief:
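WRN (20 nM) was preincubated 15 min at RT with compound, then started with 100 nM forked duplex oligonucleotide and 2 mM ATP. Unwinding was read kinetically by red fluorescence (ex 525/em 598 nm), normalized to enzyme-free and uninhibited controls.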

Assay [4] can be described thus: qHTS for Inhibitors of WRN Helicase: Thiazole Orange DNA Binding Counterscreen (AID 720499).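 Also: drop in dye fluorescence marks compound binding to DNA; % is scaled to controls: 0 for no effect and ±100 for the full control effect; nearly all actives have a fitted effect of over 60% in size.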 The conditions noted are these: thiazole orange DNA binding displacement, fluorescence; series mostly up to 57.1 µM. In a few lines:
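Thiazole orange displacement counterscreen: compounds added to 50 nM unlabeled DNA with 100 nM ThO. Fluorescence (ex 480, em 530 nm) read after 15 min at room temperature; activity flags nonspecific DNA binding.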

Assay [5] addresses RecQ-like DNA helicase BLM (Homo sapiens) (UniProt P54132). The experiment in a line: qHTS for Inhibitors of WRN Helicase: BLM Helicase Counterscreen for WRN Inhibitors (AID 720503). Also: nearly all actives have a fitted effect of over 60% in size. Also: potency is read from the fitted curve at half-maximal effect. As to conditions: Recombinant BLM helicase DNA unwinding, red fluorescence; series mostly up to 57.1 µM. In a few lines:
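Reactions were started with 100 nM DNA substrate and 2 mM ATP (final) after compound and 1 nM BLM stood 15 min at room temperature in Tris-HCl pH 8.0 buffer with NaCl, MgCl2, DTT and Tween-20. Two red-fluorescence reads 15 min apart were normalized against DMSO and no-enzyme wells.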

The target in assay [6] is DNA polymerase eta (Homo sapiens) (UniProt Q9Y253). The experiment in a line: qHTS for Inhibitors of Polymerase Eta: Confirmatory Assay for Cherry-picked Compounds (AID 720502). Also: potency is read from the fitted curve at half-maximal effect. As to conditions: Pol eta primer extension, TAMRA/BHQ fluorescence, 10 min. In a few lines: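 Pol eta 10 nM; substrate 50 nM final (unlabeled primer, TAMRA reporter, BHQ-2 template); preincub. 15 min RT; reads t=0 and t=10 min at ex525/em598.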

Assay [7] deals with Phosphoglycerate kinase, glycosomal (Trypanosoma brucei brucei) (UniProt P07378). The assay is described as follows: qHTS for inhibitors of Phosphogylcerate Kinase: Hit Validation Screen (AID 686980). Also: potency is read from the fitted curve at half-maximal effect; nearly all actives have a fitted effect of over 65% in size. As to conditions: TbPGK coupled GAPDH assay, Kinase-Glo luminescence. The method in brief: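 Luminescent ATP detection (Kinase-Glo Plus) follows a 60-minute room-temperature incubation, with wells lacking PGK as controls. Buffer: 100 mM TEA (pH 7.6), 5 mM MgCl2, 0.01% Tween-20. Coupling enzyme GAPDH (100 nM final) supplies unstable 1,3-BPG in-well.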

Assay [8] can be described thus: qHTS profiling for inhibitors of Plasmodium falciparum (3D7) proliferation (AID 743322).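 Also: infected erythrocytes exposed to compound for 72 h before lysis; 100% = DMSO vehicle wells and 0% = 0.29 µM artemisinin.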 The conditions noted are these: P. falciparum 3D7 proliferation; at 28.7 µM (top of the series). In a few lines: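 Erythrocytes infected with P. falciparum (0.3% parasitemia, 2.5% hematocrit) incubated with compounds 72 h at 37 C, 5% CO2. Lysis with saponin/Triton buffer containing SYBR Green I, overnight at room temperature in the dark; DNA fluorescence (485/535 nm) normalised to 0.29 uM artemisinin and DMSO.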

Assay [9] can be described thus: qHTS profiling for inhibitors of Plasmodium falciparum (DD2) proliferation (AID 743323; call rule not given here). As to conditions: lower = more inhibition; at 28.7 µM (top of the series). In a few lines: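 Parasite DNA quantified by SYBR Green fluorescence (ex 485, em 535 nm) after saponin/Triton lysis and overnight dark incubation. Cultures: 0.3% parasitemia, 2.5% hematocrit, 72 h, 37 C; data scaled between DMSO and 0.29 uM artemisinin.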

A short description of assay [10]: qHTS profiling for inhibitors of Plasmodium falciparum (HB3) proliferation (AID 743324).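 Also: 100% = DMSO vehicle wells and 0% = artemisinin-treated control wells.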 The conditions noted are these: Plasmodium falciparum HB3 blood-stage proliferation; at 28.7 µM (top of the series). The method in brief: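 P. falciparum HB3 grown in erythrocytes (0.3% parasitemia, 2.5% hematocrit final) with compound for 72 h at 37 C, 5% CO2. Parasite DNA detected by SYBR Green after saponin/triton lysis overnight; normalized to 0.29 uM artemisinin and DMSO.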

Sequence of Flap endonuclease 1 (Homo sapiens) (P39748 whole entry, looked up): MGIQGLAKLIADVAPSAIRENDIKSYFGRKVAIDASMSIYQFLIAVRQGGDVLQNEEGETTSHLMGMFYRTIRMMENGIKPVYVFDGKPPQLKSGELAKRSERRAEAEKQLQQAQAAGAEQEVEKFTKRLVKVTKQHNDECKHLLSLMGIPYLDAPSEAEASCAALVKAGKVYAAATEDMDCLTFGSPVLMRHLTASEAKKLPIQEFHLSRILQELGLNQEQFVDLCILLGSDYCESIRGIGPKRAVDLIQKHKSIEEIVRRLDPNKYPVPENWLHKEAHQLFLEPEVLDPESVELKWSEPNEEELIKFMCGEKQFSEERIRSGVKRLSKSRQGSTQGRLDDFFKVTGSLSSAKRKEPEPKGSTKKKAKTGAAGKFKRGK
Sequence of Bifunctional 3'-5' exonuclease/ATP-dependent helicase WRN (Homo sapiens) (Q14191 whole entry, looked up): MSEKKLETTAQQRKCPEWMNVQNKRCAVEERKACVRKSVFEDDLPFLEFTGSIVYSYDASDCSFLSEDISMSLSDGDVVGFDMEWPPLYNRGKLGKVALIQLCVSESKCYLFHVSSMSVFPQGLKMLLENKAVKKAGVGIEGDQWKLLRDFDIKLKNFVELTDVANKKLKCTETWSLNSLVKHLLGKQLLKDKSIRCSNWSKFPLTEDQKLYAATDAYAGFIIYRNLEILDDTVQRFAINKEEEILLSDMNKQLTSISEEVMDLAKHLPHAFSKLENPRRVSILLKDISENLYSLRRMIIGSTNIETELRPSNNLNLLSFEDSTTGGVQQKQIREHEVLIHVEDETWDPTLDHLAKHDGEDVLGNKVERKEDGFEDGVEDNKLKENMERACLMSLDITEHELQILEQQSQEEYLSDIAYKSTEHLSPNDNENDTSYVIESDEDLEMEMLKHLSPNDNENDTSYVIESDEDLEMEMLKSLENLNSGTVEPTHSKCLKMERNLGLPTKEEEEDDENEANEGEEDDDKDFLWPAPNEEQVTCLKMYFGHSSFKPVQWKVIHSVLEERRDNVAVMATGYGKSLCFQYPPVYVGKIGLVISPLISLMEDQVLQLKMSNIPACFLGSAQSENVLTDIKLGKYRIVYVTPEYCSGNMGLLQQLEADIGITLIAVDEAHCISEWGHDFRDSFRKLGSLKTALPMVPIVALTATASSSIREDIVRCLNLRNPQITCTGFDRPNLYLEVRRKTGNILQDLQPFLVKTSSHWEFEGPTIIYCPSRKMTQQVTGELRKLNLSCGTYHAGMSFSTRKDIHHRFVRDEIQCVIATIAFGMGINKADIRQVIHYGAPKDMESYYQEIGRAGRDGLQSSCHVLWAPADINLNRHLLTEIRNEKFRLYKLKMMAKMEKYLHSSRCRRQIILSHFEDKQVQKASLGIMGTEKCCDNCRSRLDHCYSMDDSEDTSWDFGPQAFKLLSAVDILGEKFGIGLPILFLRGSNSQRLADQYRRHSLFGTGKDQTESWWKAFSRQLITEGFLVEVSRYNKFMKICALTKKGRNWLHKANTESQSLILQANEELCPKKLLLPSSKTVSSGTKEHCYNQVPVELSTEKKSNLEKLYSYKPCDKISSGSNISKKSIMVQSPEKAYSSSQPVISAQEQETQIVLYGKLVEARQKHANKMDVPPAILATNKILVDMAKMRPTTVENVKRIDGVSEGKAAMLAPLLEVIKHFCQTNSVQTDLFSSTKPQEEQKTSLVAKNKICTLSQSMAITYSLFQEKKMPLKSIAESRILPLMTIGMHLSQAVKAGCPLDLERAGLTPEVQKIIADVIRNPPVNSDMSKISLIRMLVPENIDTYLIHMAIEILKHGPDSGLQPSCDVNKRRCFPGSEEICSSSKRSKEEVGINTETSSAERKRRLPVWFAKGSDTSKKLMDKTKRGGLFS
Sequence of RecQ-like DNA helicase BLM (Homo sapiens) (P54132 whole entry, looked up): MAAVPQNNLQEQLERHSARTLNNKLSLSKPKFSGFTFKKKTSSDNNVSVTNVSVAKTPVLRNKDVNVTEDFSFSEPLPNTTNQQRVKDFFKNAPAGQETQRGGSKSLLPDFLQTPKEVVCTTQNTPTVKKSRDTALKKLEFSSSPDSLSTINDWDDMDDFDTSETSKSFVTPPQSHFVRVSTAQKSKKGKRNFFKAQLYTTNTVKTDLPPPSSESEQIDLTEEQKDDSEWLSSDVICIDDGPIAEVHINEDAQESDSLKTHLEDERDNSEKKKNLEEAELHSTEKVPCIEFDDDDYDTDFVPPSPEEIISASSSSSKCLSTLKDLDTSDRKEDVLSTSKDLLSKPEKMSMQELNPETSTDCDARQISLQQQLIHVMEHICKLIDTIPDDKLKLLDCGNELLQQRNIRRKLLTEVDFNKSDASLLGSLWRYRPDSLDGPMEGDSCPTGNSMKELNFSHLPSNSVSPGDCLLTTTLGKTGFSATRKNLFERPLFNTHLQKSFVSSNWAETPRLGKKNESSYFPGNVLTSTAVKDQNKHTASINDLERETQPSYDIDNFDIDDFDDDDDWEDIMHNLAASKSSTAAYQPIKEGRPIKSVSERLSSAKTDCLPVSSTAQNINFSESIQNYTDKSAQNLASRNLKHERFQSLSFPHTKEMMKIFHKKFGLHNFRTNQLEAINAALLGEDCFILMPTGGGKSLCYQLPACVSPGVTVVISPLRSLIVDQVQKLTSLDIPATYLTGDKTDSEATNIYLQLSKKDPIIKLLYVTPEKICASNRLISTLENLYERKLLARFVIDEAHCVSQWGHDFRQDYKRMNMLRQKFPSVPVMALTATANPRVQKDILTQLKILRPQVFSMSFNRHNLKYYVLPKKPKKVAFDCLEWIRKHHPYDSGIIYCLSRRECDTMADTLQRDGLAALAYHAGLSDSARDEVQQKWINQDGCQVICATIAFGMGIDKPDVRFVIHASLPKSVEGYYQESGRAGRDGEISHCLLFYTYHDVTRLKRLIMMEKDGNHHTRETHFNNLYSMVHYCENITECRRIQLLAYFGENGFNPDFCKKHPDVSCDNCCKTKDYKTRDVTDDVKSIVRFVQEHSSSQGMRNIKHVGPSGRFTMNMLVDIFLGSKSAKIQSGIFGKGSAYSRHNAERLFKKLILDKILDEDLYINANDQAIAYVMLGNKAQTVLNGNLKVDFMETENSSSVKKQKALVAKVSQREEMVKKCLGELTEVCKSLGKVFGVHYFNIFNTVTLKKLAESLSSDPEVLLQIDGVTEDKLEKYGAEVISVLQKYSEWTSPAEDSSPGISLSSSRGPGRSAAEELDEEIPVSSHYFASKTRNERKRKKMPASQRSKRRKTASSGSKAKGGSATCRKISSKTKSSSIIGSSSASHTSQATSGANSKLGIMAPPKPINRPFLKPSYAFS
Sequence of DNA polymerase iota (Homo sapiens) (Q9UNA4 whole entry, looked up): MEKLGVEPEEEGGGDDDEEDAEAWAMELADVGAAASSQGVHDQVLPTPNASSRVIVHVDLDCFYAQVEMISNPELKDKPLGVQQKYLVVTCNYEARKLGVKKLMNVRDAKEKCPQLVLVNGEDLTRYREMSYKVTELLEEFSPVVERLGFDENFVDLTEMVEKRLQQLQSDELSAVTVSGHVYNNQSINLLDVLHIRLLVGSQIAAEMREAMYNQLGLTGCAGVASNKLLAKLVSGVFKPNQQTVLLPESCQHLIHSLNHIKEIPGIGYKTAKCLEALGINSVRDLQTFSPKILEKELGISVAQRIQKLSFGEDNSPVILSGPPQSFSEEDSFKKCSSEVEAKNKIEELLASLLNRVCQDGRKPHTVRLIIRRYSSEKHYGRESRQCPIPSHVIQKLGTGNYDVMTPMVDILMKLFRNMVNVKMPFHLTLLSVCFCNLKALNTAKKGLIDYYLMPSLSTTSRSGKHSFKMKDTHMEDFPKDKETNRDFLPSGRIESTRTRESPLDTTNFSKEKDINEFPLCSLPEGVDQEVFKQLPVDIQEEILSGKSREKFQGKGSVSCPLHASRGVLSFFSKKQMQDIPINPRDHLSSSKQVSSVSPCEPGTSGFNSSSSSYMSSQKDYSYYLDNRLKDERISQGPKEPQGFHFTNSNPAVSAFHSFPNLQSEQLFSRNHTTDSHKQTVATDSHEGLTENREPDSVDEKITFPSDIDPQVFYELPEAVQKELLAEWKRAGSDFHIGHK
Sequence of DNA polymerase eta (Homo sapiens) (Q9Y253 whole entry, looked up): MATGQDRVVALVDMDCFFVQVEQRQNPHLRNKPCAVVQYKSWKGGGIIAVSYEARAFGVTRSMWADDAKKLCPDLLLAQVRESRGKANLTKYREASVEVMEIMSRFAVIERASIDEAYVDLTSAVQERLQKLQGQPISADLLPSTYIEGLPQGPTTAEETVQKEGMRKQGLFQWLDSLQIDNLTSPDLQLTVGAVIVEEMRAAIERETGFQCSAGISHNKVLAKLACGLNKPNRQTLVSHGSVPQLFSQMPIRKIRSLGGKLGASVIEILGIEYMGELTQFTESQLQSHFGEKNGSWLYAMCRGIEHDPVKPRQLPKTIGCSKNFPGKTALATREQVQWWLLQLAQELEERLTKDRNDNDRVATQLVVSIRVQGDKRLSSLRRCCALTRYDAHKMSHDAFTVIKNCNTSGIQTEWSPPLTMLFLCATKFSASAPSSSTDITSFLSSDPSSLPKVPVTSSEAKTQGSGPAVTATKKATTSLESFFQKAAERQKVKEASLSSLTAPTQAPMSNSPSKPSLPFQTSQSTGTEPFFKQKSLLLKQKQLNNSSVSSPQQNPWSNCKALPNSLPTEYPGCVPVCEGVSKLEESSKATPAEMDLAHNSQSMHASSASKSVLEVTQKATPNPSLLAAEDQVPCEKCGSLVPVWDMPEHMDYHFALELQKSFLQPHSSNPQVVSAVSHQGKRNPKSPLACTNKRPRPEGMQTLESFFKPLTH

`O=C(O)C(c1ccccc1)N1C(=O)/C(=C\c2ccc(-c3cccc(Cl)c3)o2)SC1=S` (centres undefined): the Potency is 67 µM (active) in assay [1] and 75.7 µM (active) in [2].
Turning to `CCN1CCN(CCNC(=O)c2ccc3c(c2)NC(=O)/C(=C\c2ccc(OC)c(OC)c2)S3)CC1`, in [2], the Potency was 33.8 µM (active).
For `COc1cccc2c1C(=O)c1c(O)c3c(c(O)c1C2=O)CC(O)(C(C)=NNC(=O)c1ccc(Cl)c(Cl)c1)CC3OC1CC(N)C(O)C(C)O1` (centres undefined), the Potency in assay [3] is 1.92 µM (active); in assay [5], 4.29 µM (active). Besides, the Potency result in assay [4] was “inactive”.
In the case of `CN1CCN(CCCNC(=O)c2ccc(/C=C3\Oc4ccccc4N(Cc4ccc(Cl)cc4)C3=O)cc2)CC1`, the Potency in [1] was 42.3 µM (active); in assay [2], 23.9 µM (active).
Regarding `O=C(N/N=C/c1ccco1)c1ccc(C(=O)N/N=C/c2ccco2)o1`, the values for the Potency in [1] and in assay [6] were 42.3 µM (active) and 53.6 µM (active), respectively.
With `O=[N+]([O-])c1ccc(C=Nc2ccc(Cl)cc2Cl)s1`, the Potency in assay [2] is 6.75 µM (active).
Take `CCOc1cccc2c1N[C@@H](c1ccc(C(=O)O)cc1)[C@H]1CC=C[C@@H]21`: the Potency was 33.6 µM (active) in [1] and 47.8 µM (active) in assay [2].
As to `CC(=O)OC1CCC2(C)C(=CCC3C4CC(=O)N(O)C(=O)C4(C)CCC32)C1` (centres undefined), the Potency in assay [2] was 23.9 µM (active).
With `Cc1cc(/C=C2\SC(=O)N(C)C2=O)c(C)n1-c1cccc(C(=O)O)c1`, the Potency in [1] is 47.4 µM (active).
Take `CC(/C=N/NC(=O)c1cc(-c2ccc3ccccc3c2)n[nH]1)=C\c1ccco1`: the Potency in [1] is 75.2 µM (active).
The same measure, in the same setting: under `ON=C1/C(=N\O)CC2(C/C1=N/O)OCCO2` stands 59.7 µM (active).
In the case of `N#C/C(=C\C1=C(N2CCOCC2)C(=C\c2ccccc2)/CC1)C(=O)Nc1ccccc1F`, the Potency was 38.3 µM (active) in [3] and 21.5 µM (active) in [5]. In assay [4], the Potency result is “inactive”.
In the case of `O=C(COC(=O)c1ccc([N+](=O)[O-])o1)NC12CC3CC(CC(C3)C1)C2`, the Potency in assay [2] was 8.49 µM (active).
As for `CCOC(=O)C1=C(c2ccc(OC)cc2)C(=O)c2ccccc2C1=O`, the Potency in assay [1] was 75.2 µM (active).
With `COc1cc(NC(=O)COC(=O)c2ccc([N+](=O)[O-])s2)cc(OC)c1OC`, the Potency in assay [2] is 6.01 µM (active).
Regarding `COc1ccc(Cl)cc1-c1cc(C(=O)Nc2cc(OC)c(OC)c(OC)c2)[nH]n1`, in [4], the Potency entry was “inactive”. For the same compound, in assay [5], the Potency was 27.1 µM (active).
Regarding `CCc1ccc2nc3sc(C(=O)Nc4nnc(CC)s4)c(N)c3cc2c1`, the Potency was 47.4 µM (active) in [1], 13.6 µM (active) in assay [3], 60.1 µM (active) in assay [2] and 10.8 µM (active) in assay [5]. Further, the Potency result in assay [4] is “inactive”.
As to `CN(C)c1nc(Nc2ccc(Cl)c(Cl)c2)nc(N(C)C)n1`, the Potency result in assay [3], in assay [4] and in [5] was “inactive” each time.
For `CC(=O)Nc1ccc(Nc2c3ccccc3nc3ccccc23)cc1`, in assay [2], the Potency was 30.1 µM (active).
With `O=C(c1cc2c(s1)CCC2)N1CCN(c2ccccc2)CC1`, the Potency in [1] is 37.7 µM (active).
As for `O=C(CCNC(=O)c1ccccc1)NN=Cc1ccc(Br)o1`, the Potency in assay [2] was 84.9 µM (active).
For `CN(C)CCNC(=O)c1ccc(Cl)c2cc3ccccc3nc12`, the Potency was 67 µM (active) in [1] and 13.5 µM (active) in assay [2].
For the compound `O=C1COc2c1ccc(O)c2O`, in [1], the Potency was 33.6 µM (active).
As to `CCN1CCN(CCCNC(=O)c2ccc3c(c2)sc2nc(-c4ccc(OC)cc4)cn23)CC1`, the Potency in assay [2] was 33.8 µM (active).
In the case of `Cc1ccc(-c2nn(-c3ccccc3)cc2/C=C2\SC(=S)N(CCCCCC(=O)O)C2=O)o1`, the Potency in assay [1] is 29.9 µM (active).
Still for that read-out and setting: under `O=C(COC(=O)CCC(=O)c1cccs1)NCc1ccco1` stands 23.8 µM (active).
With `Cc1ccc(-c2nc(SCc3ccc(Br)cc3)n3[nH]c(=O)cc3n2)cc1`, the Potency in assay [7] is 9.19 µM (active); in assay [3], 13.6 µM (active); in assay [5], 4.82 µM (active). Besides, the Potency entry in assay [4] was “inactive”.
As to `Cc1cc(/C=N/Nc2ccc([N+](=O)[O-])cn2)c(C)n1-c1cccc(C(=O)O)c1`, in assay [1], the Potency was 67 µM (active).
On to `CN1CCN(S(=O)(=O)c2cccc(C(=O)Nc3sccc3C#N)c2)CC1`, for which, in [3], the Potency was 24.1 µM (active). For the same compound, in assay [4], the Potency entry is “inactive”.
For the compound `CC1=NN(c2ccc(Cl)c(C(=O)O)c2)C(=O)/C1=C/c1ccc(-c2ccccc2[N+](=O)[O-])o1`, the Potency result in assay [4] is “inactive”.
As to `O=C([C@H](Cc1ccc(O[S+](=O)([O-])c2cccc3cccnc23)cc1)N[S+](=O)([O-])c1ccccn1)N1CCN(c2ccccc2)CC1`, the remaining parasite growth % (stronger effect = lower value) in assay [8] is -1.21%. The compound also had an activity, percent of control in assay [9] of 2.43%. For the same compound, the remaining proliferation (% of control), lower = more inhibition in [10] is -0.011%.
For `O=C([C@H](Cc1ccc(O[S+](=O)([O-])c2ccccn2)cc1)N[S+](=O)([O-])c1cccc2cnccc12)N1CCN(c2ccccc2)CC1` the same measures were -0.962%, 2.47% and 0.0492%.
For `O=C([C@@H](Cc1ccc(O[S+](=O)([O-])c2cccc3cccnc23)cc1)N[S+](=O)([O-])c1cccc2cccnc12)N1CCN(c2ccccc2)CC1` the same measures were 0.884%, 3.45% and 1.75%.
